# Assay outcomes deposited in PubChem by National Center for Advancing Translational Sciences (NCATS).
# Hits are enriched below; roughly 12% of the tested compounds scored in any of these assays.
# NS1 function inh: qHTS Assay for Inhibitors of Influenza NS1 Protein Function; Potency, µM (doses to about 46.1 µM); AID 2326, 2010; 270,000 tested, 0.4% active; note: actives are rising curves; nearly all actives have a fitted effect of over 50% in size
#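 Compounds were scored for reversing the slow growth caused by influenza A NS1 in S. cerevisiae, measured by optical density at 600 nm. Assay medium contained 2% galactose at pH 6.0; NS1-free yeast of the same strain were the positive control.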
# CHX counter: Cycloheximide Counterscreen for Small Molecule Inhibitors of Shiga Toxin | max response, % | 300,000 tested, 12% active | cell reporter, cycloheximide protein synthesis inhibition counterscreen; in the data active = max response mostly above about 13%, no sharp cut-off; inactive = mostly below about 14%; note: read at 38.3 µM for the half of the compounds with a filed dose
# SARS PLpro yeast: qHTS of Yeast-based Assay for SARS-CoV PLP; S. cerevisiae expressing SARS-CoV PLpro, growth rescue; Potency, µM (doses to about 32.9 µM), usual class: activators; 330,000 tested, 0.19% active; AID 485353, 2010; note: nearly all actives have a fitted effect of over 55% in size
# Shiga inhibitor: A qHTS for Small Molecule Inhibitors of Shiga Toxin; Vero cells, Shiga toxin protein synthesis inhibition reporter; inhibition, % at 38.7 µM; 290,000 tested, 9.2% active; in the data active = inhibition mostly above about 28%, no sharp cut-off; inactive = mostly below about 43%
# A number is an active result; 0 = inactive; ? = inconclusive; - = not tested or not shown; + = active, no number; [ ] = another dose, or the depositor's remark. Unless noted, calls come from the whole dose curve.
SMILES,NS1 function inh,CHX counter,SARS PLpro yeast,Shiga inhibitor
CC(=O)Nc1cccc(-c2nc3ccc(NC(C)=O)cc3s2)c1,0,39.9,0,77.9
C=CCN=C1S/C(=C\c2ccc(N(C)C)cc2)C(=O)N1CC=C,0,45,0,59
C=C(C)Cn1c(CN(C)Cc2ccccc2)nc2c1c(=O)n(C)c(=O)n2C,0,0,0,-
CCOC(=O)c1ccc(N[C@@H]2CCN3C(=O)c4ccccc4[C@@H]3C[C@H]2O)cc1,-,-,0,-
O=C(Nc1ccccc1)Nc1ccc2ocnc2c1,-,42,0,67
COc1ccc(NC(=O)CNS(=O)(=O)c2ccccc2)cc1Cl,0,14,0,0
COc1ccnc(Oc2ccc(C)cc2)c1C#N,0,37,0,121
Cc1cc([N+](=O)[O-])ccc1NC(=O)c1cccc(NC(=O)C(C)C)c1,-,15.5,0,107.9
N#Cc1c(N2CCOCC2)nsc1-c1ccccc1,0,40,0,75
S=C1NCCNC(=S)NCCOCCOCCN1,-,0,0,0
CCNC(=S)Nc1ccc(Cl)c(C(F)(F)F)c1,0,0,0,0
COc1ccc(-c2cc(C3C4C=CCC(C)C4C(=O)N3Cc3ccccc3)ccc2F)cc1 (stereo unspecified),-,0,-,0
CC(OC(=O)Cn1cnc2c1c(=O)n(C)c(=O)n2C)C(=O)N(C)c1ccccc1 (stereo unspecified),-,-,0,-
O=C(NCc1cccnc1)c1cn(-c2ccccc2)nc1-c1ccccc1,-,21.0,0,0
COc1ccccc1N1CCN(c2ccc3cc(S(=O)(=O)N4CCCCC4)ccc3n2)CC1,0,0,0,0
COc1ccccc1N(Cc1ccccc1)S(=O)(=O)c1cccc(C(=O)Nc2ccc(C)cn2)c1,-,-,0,-
Cc1ccc(NC(=O)CNC2CCCCC2)cc1Cl,0,0,0,0
CCCCn1c(N)c(N(CC(C)C)C(=O)CSCC(=O)Nc2ccc(C)cc2)c(=O)[nH]c1=O,-,-,0,-
O=C(c1ccccc1)c1c[nH]c2cc3c(cc2c1=O)OCO3,0,0,0,0
COc1cccc(-c2nnc(SCN3C(=O)c4ccccc4C3=O)n2C)c1,0,0,0,0
CC(C)[C@H](NC(=O)c1ccccc1F)C(=O)OCCN1C(=O)c2ccccc2C1=O,-,-,0,-
COC(=O)c1[nH]c2ccc(F)cc2c1NS(=O)(=O)c1ccc(F)c(C)c1,0,0,0,0
Cc1ccc(-n2c(C)c(C)c3c(NCCO)ncnc32)cc1,0,39.7,0,61.0
O=C(CSc1nnc(-c2ccc(OC(F)F)cc2)o1)N1CCOCC1,0,21.4,0,82.4
COc1ccc(CC(=O)Nc2ccc3nc(SC)sc3c2)cc1OC,-,0,0,0
SMILES,NS1 function inh,CHX counter,SARS PLpro yeast,Shiga inhibitor
CC(C)C1COC(c2cccc3ccccc23)=N1 (stereo unspecified),0,76,0,136
Cc1cccc(C(=O)NNC(=O)c2ccc(F)cc2)c1,0,14,0,0
N#CCSCC(=O)Nc1ccccc1,0,20.1,0,0
O=C1Nc2c(c(=O)[nH]c(=O)n2-c2ccc(F)cc2)C1(NS(=O)(=O)c1ccccc1)C(F)(F)F (stereo unspecified),0,0,0,0
O=S(=O)(c1ccc(S(=O)(=O)N2CCC(O)CC2)cc1)N1CCCC1,0,0,0,0
Cc1nn2cnnc2c(C)c1Cc1ccc(Cl)cc1,0,0,0,0
CCOc1ccc(C(=O)NCCC(=O)N2CCC3(CC2)NCCc2[nH]cnc23)cc1,0,0,0,0
CCn1nc(C)c(/C=N/NC(=S)Nc2ccc(Cl)cc2Cl)c1C,0,0,0,+
COc1cc(CNCc2cccs2)ccc1OCc1cccs1,0,0,0,0
COc1ccc(CC(=O)Nc2cccc(-c3cn4ccccc4n3)c2)cc1,0,46,0,+
O=C(CCc1n[nH]c(=O)[nH]c1=O)Nc1cccc([N+](=O)[O-])c1,-,0,0,0
N/C(=N\OC(=O)CC1CCCCC1)c1ccc(Cl)cc1,0,29.7,0,73.3
O=C(CCc1nc(-c2ccccc2F)no1)NC1CCCCC1,0,8.6,0,0
O=C1c2ccccc2-c2ccc(N=[N+]([O-])c3ccc4c(c3)C(=O)c3ccccc3-4)cc21,0,-,-,-
COc1ccc(CCCc2nc3ccccc3[nH]2)cc1,0,22,0,0
Cn1cccc1C1NC(=O)c2c(sc3c2CCC(C(C)(C)C)C3)N1 (stereo unspecified),0,10.8,0,28.6
CCOc1ccccc1C(=O)OC(C)C(=O)Nc1ccc(S(=O)(=O)N2CCCC2)cc1 (stereo unspecified),-,-,0,-
CCOc1ccc(-c2nc(C#N)c(NCc3ccco3)o2)cc1,-,23.4,0,46.2
CCOc1ccc(C2C(C(=O)c3cccs3)=C(O)C(=O)N2Cc2cccnc2)cc1OC (stereo unspecified),0,34.1,0,59.8
CCCSc1ccc(-c2nn(-c3ccccc3)cc2/C=C(/C#N)C(=O)N2CCOCC2)cc1,?,16.3,0,0
O=C1S/C(=C\C=C\c2ccco2)C(=O)N1c1ccccc1,0,38.2,0,59.5
CCOC(=O)N1CCC(NC(=O)c2cc3cc4cc(OC)ccc4nc3o2)CC1,0,0,0,0
CC#CC(=O)N1CCC(CO)(CCc2ccccc2)CC1,0,17.8,0,0
C[C@@](Cc1ccccc1)(C(=O)O)N1C(=O)c2ccc(C(=O)O)cc2C1=O,-,0,0,0
CC(=N[C@@H]1CCCC[C@H]1N=C(C)c1ccccc1O)c1ccccc1O,0,0,0,0
SMILES,NS1 function inh,CHX counter,SARS PLpro yeast,Shiga inhibitor
O=Cc1ccccc1OCCCOc1cccc2cccnc12,0,23.9,0,56.1
COc1cccc(NC(=O)c2ccc3c(c2)N(C)CCS3)c1,0,33,0,29
CCOC(=O)N1CCN(C(=O)c2cc(COc3ccc4ncccc4c3)on2)CC1,0,0,0,0
CCc1ccc(/C=C(\Cl)c2nc3cc(Cl)ccc3c(=O)[nH]2)cc1,0,0,0,0
Cc1ccc(S(=O)(=O)N2CCC(=O)N(C(COCc3cccc(Cl)c3)Cc3ccccc3)CC2)cc1 (stereo unspecified),0,0,0,0
CCOC(=O)C1=C(COC(=O)/C=C/c2cccc(Br)c2)NC(=O)NC1C (stereo unspecified),-,-,0,-
CC(Sc1nc2ccccc2s1)C(=O)NCc1ccc2c(c1)OCO2 (stereo unspecified),0,20,0,+
CCCn1nnc(NC(=O)c2sc3ccccc3c2Cl)n1,0,41.2,0,99.7
CCOc1ccc(C(C)=O)cc1CSc1nnc(N)s1,0,0,0,0
Cc1nn(C)c(C)c1/C=C/C(=O)c1ccc(Cl)cc1Cl,-,0,0,0
COCCn1c(SCC(=O)NC2CCCC2)nnc1C(C)C,0,0,0,0
Cc1c(CCN)ccc2c1[nH]c1ccccc12,0,17.4,0,0
